These results are taken from the OligoGym collection.
Also: reference of the scale not given here.

In the experiment the target is ATP6V0A1. The experiment in a line: pooled miR-30 sensor sort-seq; sequence = guide strand. Particulars: shRNA.
In the case of TAAGTCACGAAACTGAACCTTT, the sensor-assay potency score (higher = more potent) was -0.177.

For the sequence TTATAAGTAAACATCGGCCGTA, the sensor-assay potency score (higher = more potent) was -0.196.

With TTGGAGATCATCAATCCTGGTA, the sensor-assay potency score (higher = more potent) came out at 0.0241.

The sequence TTATTCTGGAACTCAACCCAGT came in with a sensor-assay potency score (higher = more potent) of 0.03.

In the case of AATACAACATTGAATAACCAGA, the sensor-assay potency score (higher = more potent) is -1.17.

Take TTTATTGGTAGCAATGTTCCAA: the sensor-assay potency score (higher = more potent) was found to be 0.458.

In the case of TTATTGGTAGCAATGTTCCAAA, the sensor-assay potency score (higher = more potent) is -1.08.

For TTTCTGTCCAGAATACAACATT, the sensor-assay potency score (higher = more potent) is -0.792.

With TTTTAATTCGGTCAGTTCCAGG, the sensor-assay potency score (higher = more potent) was -1.24.

TTAAACAGCAGCATCCAAGGTA: the sensor-assay potency score (higher = more potent) worked out at 0.712.

For TATAAGTAAACATCGGCCGTAC, the sensor-assay potency score (higher = more potent) stood at 0.244.

As to TCTAAGTCAATCATGTCCCGGG, the sensor-assay potency score (higher = more potent) is 0.648.

As for TTGGAAAACATTCACATCTGGA, the sensor-assay potency score (higher = more potent) stood at 0.211.

For TTTCTGAGTCACATCTATGTTG, the sensor-assay potency score (higher = more potent) was -0.762.

TTCCGCACTTTGATGAACCAGA had a sensor-assay potency score (higher = more potent) of -0.516.

For the sequence TTTATTCTGGAACTCAACCCAG, the sensor-assay potency score (higher = more potent) is -0.592.

TCTCTTTCTCAACAAATCGAAG gave a sensor-assay potency score (higher = more potent) of -1.57.

Turning to ATAACAGACATCTTCATCTTAA, the sensor-assay potency score (higher = more potent) was -0.304.

The sequence TGACACAACAATAAGCAGCCTC yielded a sensor-assay potency score (higher = more potent) of -0.151.

With TAAGCATCTACTATGTTCTGAA, the sensor-assay potency score (higher = more potent) turned out to be 0.161.

For the sequence TTTCTCAACAAATCGAAGCTTT, the sensor-assay potency score (higher = more potent) is 0.0812.

As for TTTCTTCACATCTTCTAACTTC, the sensor-assay potency score (higher = more potent) was -0.0928.

TTGAATAACCAGACTCTGGGTA registered a sensor-assay potency score (higher = more potent) of 0.472.
